Only some compounds are listed: those with a hit (about 1.1% of all), similar ones and a draw of the others.
VLA-4 inh: inhibition in a human VLA-4 binding assay | VLA-4 expressing cells, ligand binding flow cytometry | AID 2557 | inhibition, % (about 7 µM as worked out from the volumes in the protocol) | P13612 | actives 0.2% (n = 330,000); in the data active = inhibition above about 50%
Target sequence (P13612 whole entry, looked up): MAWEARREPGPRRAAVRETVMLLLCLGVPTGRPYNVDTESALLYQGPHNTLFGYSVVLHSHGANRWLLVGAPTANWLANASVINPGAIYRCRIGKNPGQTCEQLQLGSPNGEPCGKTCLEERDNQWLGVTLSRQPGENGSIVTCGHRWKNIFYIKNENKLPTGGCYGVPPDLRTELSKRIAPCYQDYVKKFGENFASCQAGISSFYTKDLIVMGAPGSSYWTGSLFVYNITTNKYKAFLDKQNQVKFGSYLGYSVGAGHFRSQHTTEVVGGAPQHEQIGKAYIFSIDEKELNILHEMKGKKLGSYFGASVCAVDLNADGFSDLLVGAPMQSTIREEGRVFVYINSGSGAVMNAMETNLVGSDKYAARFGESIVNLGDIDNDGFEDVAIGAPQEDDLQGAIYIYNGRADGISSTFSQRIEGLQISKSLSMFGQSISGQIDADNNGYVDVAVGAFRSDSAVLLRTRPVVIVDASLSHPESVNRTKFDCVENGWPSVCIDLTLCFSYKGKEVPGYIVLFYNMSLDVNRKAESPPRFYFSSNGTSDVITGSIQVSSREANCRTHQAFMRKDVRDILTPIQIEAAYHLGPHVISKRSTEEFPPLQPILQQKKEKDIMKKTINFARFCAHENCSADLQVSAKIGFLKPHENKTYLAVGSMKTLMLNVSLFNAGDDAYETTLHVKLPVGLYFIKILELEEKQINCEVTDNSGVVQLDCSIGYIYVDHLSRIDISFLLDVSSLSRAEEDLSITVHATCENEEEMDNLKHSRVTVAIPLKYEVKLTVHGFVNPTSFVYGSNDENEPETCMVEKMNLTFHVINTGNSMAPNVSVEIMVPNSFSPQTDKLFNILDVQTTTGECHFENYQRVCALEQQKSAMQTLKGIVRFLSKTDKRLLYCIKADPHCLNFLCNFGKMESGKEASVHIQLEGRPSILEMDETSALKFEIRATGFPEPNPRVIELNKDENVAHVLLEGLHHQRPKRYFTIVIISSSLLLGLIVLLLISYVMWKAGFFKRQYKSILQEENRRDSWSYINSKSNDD
MEP2 TOR yeast: alters MEP2-GFP fluorescence in TOR pathway yeast screen; S. cerevisiae MEP2-GFP strain, flow cytometry GFP, 3 h; 100% = DMSO control level; GFP response vs DMSO, % at 10 µM; AID 2016; actives 0.51% (n = 330,000);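 active = GFP response versus DMSO above a set limit, roughly screen mean plus 3 SD, cut at about 180% in these data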;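 note: median GFP fluorescence of the barcode-gated MEP2-GFP cells per well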
LAP4-GFP MLPCN: modulators of TOR pathway LAP4-GFP in S. cerevisiae; S. cerevisiae LAP4-GFP multiplex, flow cytometry GFP, 3 h; median GFP as percent of DMSO wells; GFP response vs DMSO, % at 10 µM; actives 0.34% (n = 320,000); AID 2023;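 active = GFP response vs DMSO above a set limit, about the screen mean plus 3 SD, cut at about 150% in these data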
AGP1 TOR yeast: yeast TOR pathway AGP1-GFP modulation. S. cerevisiae AGP1-GFP multiplex flow cytometry, 3 h; GFP as percent of DMSO wells. GFP response vs DMSO, % at 10 µM. actives 0.02% (n = 320,000);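 active = GFP response relative to DMSO above a set limit, near screen average plus 3 SD, cut at about 150% in these data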;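 note: median GFP channel fluorescence of the gated AGP1 strain per well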
RPL19A TOR yeast: modulators of TOR pathway RPL19A-GFP in S. cerevisiae. S. cerevisiae RPL19A-GFP strain, flow cytometry, 3 h; hits give low values. percent response vs DMSO, % at 10 µM. actives 0.3% (n = 330,000). AID 2025;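 active = percent response vs DMSO below 50%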;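 note: median channel GFP fluorescence of the barcoded RPL19A-GFP strain; ratio of sample median GFP to plate DMSO average so 100% = DMSO; lower means less RPL19A-GFP as with rapamycin TOR inhibition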
CIT2 TOR yeast: yeast TOR pathway CIT2-GFP modulation; actives 0.065% (n = 320,000); GFP response vs DMSO, % at 10 µM; S. cerevisiae CIT2-GFP strain, flow cytometry, 3 h; 100 means same as DMSO wells; AID 2029;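 active = GFP response relative to DMSO above a set limit, near the screen mean plus 3 SD, cut at about 150% in these data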;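 note: ratio of well median GFP fluorescence to mean of DMSO wells on the plate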
LAP4-GFP pick2: yeast LAP4-GFP modulation, second cherry pick; shares compounds with LAP4-GFP MLPCN; GFP response vs DMSO, % at 10 µM; actives 20% (n = 590); AID 2621; S. cerevisiae LAP4-GFP strain, flow cytometry GFP, 3 h;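 active = GFP signal as percent of the solvent control above about 150%, meaning raised reporter expression, limit read from the data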;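 note: ratio of well median GFP fluorescence to plate DMSO mean so 100% = DMSO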
MEP2 cherry2: reconfirmed MEP2-GFP TOR pathway modulator in yeast. AID 2622. S. cerevisiae MEP2-GFP strain, flow cytometry GFP, 3 h. GFP response vs DMSO, % at 10 µM. actives 10% (n = 590). shares compounds with LAP4-GFP MLPCN;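 active = GFP signal above 150% of the solvent control wells, that is a rise of more than half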;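 note: median channel GFP fluorescence of all gated yeast cells per well; ratio of median GFP to plate DMSO average so 100% = DMSO level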
RPL19A GFP CP2: reconfirmed modulator of RPL19A-GFP TOR reporter in yeast. shares compounds with LAP4-GFP MLPCN. S. cerevisiae RPL19A-GFP strain, flow cytometry GFP, 3 h; hits give low values; 100% means same as DMSO wells. GFP response vs DMSO, % at 10 µM. actives 3% (n = 590);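 active = under 65% GFP response relative to DMSO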;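 note: median GFP channel fluorescence per well over the all cells gate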
CIT2-GFP pick2: reconfirmed modulator of CIT2-GFP TOR reporter in yeast; shares compounds with LAP4-GFP MLPCN; S. cerevisiae CIT2-GFP strain, flow cytometry GFP, 3 h; DMSO control wells read 100%; GFP response vs DMSO, % at 10 µM; actives 8% (n = 590); AID 2624;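 active = GFP response vs DMSO above about 150%, limit read from the data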;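 note: median green fluorescence per well over all gated yeast cells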
AGP1-GFP pick2: second confirmation of modulators of TOR reporter AGP1-GFP in yeast; shares compounds with LAP4-GFP MLPCN; S. cerevisiae AGP1-GFP strain, flow cytometry GFP, 3 h; percent response vs DMSO, % at 10 µM; 590 tested, under 10 active;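 active = over 150 percent of DMSO response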;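 note: median GFP channel fluorescence over all cells without mother daughter split; sample median GFP divided by mean DMSO control so 100% equals DMSO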
Yeast autofluor: yeast s288c autofluorescence artifact, counter-screen; shares compounds with LAP4-GFP MLPCN; S. cerevisiae s288c, 520 nm autofluorescence, flow cytometry, 3 h; hits give high values; zero means same as solvent-only cells; fluorescence change (kMESF span) at 33 µM; 610 tested, under 10 active; AID 2757;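 active = fluorescence span over the dose series, or activity score, above about 33, limit read from the data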
TORC1 bypass gr: wildtype yeast growth loss with TORC1 bypass cells unaffected | shares compounds with LAP4-GFP MLPCN | S. cerevisiae BY4741 spot growth rating, 48-72 h; hits give low values | growth rating (0-3) at 30 µM | 120 tested, under 10 active;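 active = growth rating at most 1 for wild type yeast while the TORC1 bypass strain still grows fully, rated 3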
Active calls of the source: *; i = inactive; ? = inconclusive; nt = no result shown; + = active, no number.

SMILES	VLA-4 inh	MEP2 TOR yeast	LAP4-GFP MLPCN	AGP1 TOR yeast	RPL19A TOR yeast	CIT2 TOR yeast	LAP4-GFP pick2	MEP2 cherry2	RPL19A GFP CP2	CIT2-GFP pick2	AGP1-GFP pick2	others
O=c1c2c([N+](=O)[O-])cc([N+](=O)[O-])cc2sn1-c1ccc(Br)cc1	-21	78	62	12	32*	37	107	96	94	103	99
CC(NC(=O)c1ccco1)C(=O)N1CCCCC1 (stereo not drawn)	9	110	91	113	100	150*	100	103	101	100	98
O=C(CN1CCN(S(=O)(=O)c2ccc(Cl)cc2)CC1)NCC1(N2CCOCC2)CCCCC1	4	96	98	100	96	100	nt	nt	nt	nt	nt
O=C(CCCc1ccccc1)NC1CC1	-3	99	93	99	101	100	nt	nt	nt	nt	nt
CCN1C(=O)/C(=C\C(=O)c2cccs2)c2cc(Br)ccc21	18	98	196*	91	100	78	nt	nt	nt	nt	nt	Yeast autofluor=1.6
Cc1c(C(=O)NCCS(=O)(=O)N2CCN(c3ccccc3F)CC2)cccc1[N+](=O)[O-]	-5	108	91	92	94	94	nt	nt	nt	nt	nt
Cc1[nH][nH]c(=O)c1C(c1ccc(-c2ccc(Cl)c(Cl)c2)o1)c1c(C)[nH][nH]c1=O	5	96	217*	85	94	102	nt	nt	nt	nt	nt	Yeast autofluor=-1.4
CC1CCC2(CC1)NC(=O)N(CC(=O)Nc1ccc(C(N)=O)cc1)C2=O (stereo not drawn)	-4	101	97	101	98	103	nt	nt	nt	nt	nt
COCCN(C(=O)C1CC(=O)N(Cc2ccc(C)cc2)C1)c1c(N)n(CC(C)C)c(=O)[nH]c1=O (stereo not drawn)	10	101	99	100	98	100	nt	nt	nt	nt	nt
CN1CCN(C(=O)CSc2nnc(COc3ccc(Cl)cc3)o2)CC1	4	102	94	94	99	100	nt	nt	nt	nt	nt
O=C(c1ccc([N+](=O)[O-])o1)N1CCN(c2nc3c(F)cc(F)cc3s2)CC1	34	146	167*	79	60	131	nt	nt	nt	nt	nt	Yeast autofluor=9.5
CNc1nc(N)cc(Nc2ccccc2F)n1	nt	nt	nt	nt	nt	nt	nt	nt	nt	nt	nt	TORC1 bypass gr=3
Cc1ccc(C(=O)Oc2oc(-c3ccco3)nc2C=Nc2ccc(Cl)cc2)cc1	14	96	223*	75	100	93	nt	nt	nt	nt	nt	Yeast autofluor=0.2
Oc1ccc(C2C(c3ccccc3)=NN=C(c3ccc(Cl)cc3)N2O)c(O)c1 (stereo not drawn)	-42	150	93	14	89	?	nt	nt	nt	nt	nt
Cc1ccc(CNc2nc3ccccc3n3cnnc23)cc1	-9	94	101	100	96	98	nt	nt	nt	nt	nt
Cc1ccc(C(=O)OCC(=O)N2C(C)CCCC2C)cc1S(=O)(=O)N1CCOCC1 (stereo not drawn)	8	101	96	94	92	90	nt	nt	nt	nt	nt
Cc1cccc(CN2C(=O)/C(=C\c3ccc(C(=O)NCCCN4CCN(C)CC4)cc3)Oc3ccccc32)c1	2	90	164*	82	91	71	135	105	89	102	92
O=C(CN1C(=O)c2ccccc2S1(=O)=O)NCc1ccccc1Cl	22	299*	81	22	95	69	97	94	99	114	96
COCc1cc(C)nc(SCC(=O)Nc2ccc3c(c2)n(C)c(=O)n3C)c1C#N	1	112	97	102	98	92	nt	nt	nt	nt	nt
Cc1cc(NC(=O)CCC(=O)N(CC(=O)NC2CCCC2)c2ccc(C(C)C)cc2)no1	-2	100	97	98	99	102	nt	nt	nt	nt	nt
CC1=CN2C(=N)/C(=C/c3ccc([N+](=O)[O-])o3)C(=O)N=C2S1	i	+	863*	138	226	62	+	+	718	+	243*
O=C(O)Cc1ccc(C(=O)c2ccc(Cl)cc2Cl)s1	-2	102	104	104	102	96	nt	nt	nt	nt	nt
COCCNc1nc(-c2cc(-c3ccccc3)on2)cc(C(C)C)n1	32	87	137	80	92	81	nt	nt	nt	nt	nt
O=C1C=C(c2ccc3ccccc3c2)C[C@@H](c2ccc(F)cc2)C1	6	92	83	68	96	99	nt	nt	nt	nt	nt
Cc1ccc(-c2nc(C)sc2CC(=O)Nc2nnc(C)s2)cc1	6	155	97	41	53	94	113	122	100	118	104	Yeast autofluor=0
CC(=NNC(=O)CCC(=O)Nc1ccccc1Cl)c1ccco1	-4	98	88	95	97	99	nt	nt	nt	nt	nt
Cc1ccc(NC(=O)CSCC(=O)NC2=NCCS2)cc1	1	101	109	102	100	99	nt	nt	nt	nt	nt
Cc1ccc2nc(/C(C#N)=C\c3ccc(N4CCOCC4)o3)[nH]c2c1	-194	143	132	104	101	126	nt	nt	nt	nt	nt
Cc1ccccc1CC1CCN(CCCNC(=O)Nc2ccccc2)CC1	-1	108	100	99	105	108	nt	nt	nt	nt	nt
O=C(NCCOc1ccc(Cl)cc1)c1ccco1	12	105	104	99	101	101	nt	nt	nt	nt	nt
